The values that follow come from PubChem BioAssay (NCI).

Molecules are shown by their SMILES. This is part of a sample that, as a whole, favours compounds with a hit. Of some 83,000 tested, about 20% had one in any assay.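 How to read the values: 0–100, growth inhibition (40 = 60% inhibited); 0, no net growth; -100 to 0, cell death (-40 = 40% of starting cells died; -100 = all dead).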 Values without a mark were called inactive. The source made the active and inactive calls. The calls were made as follows: active = growth percent below 10; inactive = the rest.

Test systems include NCI-H23 lung; NCI-H226 lung; NCI-H322M lung; HOP-62 NSCLC; NCI-H460 lung; HOP-92 NSCLC; NCI-H522 lung; A549/ATCC NSCLC; 786-0 renal; COLO 205 colon; DU-145 prostate; K-562 leukemia; MALME-3M melanoma; MDA-MB-231 breast; RXF 393 renal; SF-268 CNS; SF-295 CNS; SF-539 CNS; UACC-257 melanoma; M14 melanoma.
What all share (assay): NCI-60 one-dose screen, 48 h (100 = growth as untreated, 0 = no growth, -100 = all killed)
Conditions in all cases: 10 µM unless noted

On to `Cc1ccc(Nc2cc(N)nc(N)n2)cc1`, for which the growth with NCI-H23 lung was 91.4%; in the assay with NCI-H226 lung it was 110%; with NCI-H322M lung it was 98.5%; in the assay on HOP-62 NSCLC it was 101%; with NCI-H460 lung it was 101%; with HOP-92 NSCLC, 90%. Further, the growth was 94.3% in the assay with NCI-H522 lung; 97.3% with A549/ATCC NSCLC; 99.6% with 786-0 renal; 105% with COLO 205 colon; 107% in the assay with DU-145 prostate; 87.9% in the assay on K-562 leukemia. For the same molecule, the growth is 102% with MALME-3M melanoma; 108% in the assay with MDA-MB-231 breast; 114% with RXF 393 renal; 93.4% with SF-268 CNS; 103% with SF-295 CNS; 112% in the assay with SF-539 CNS. Further, the results for the growth with UACC-257 melanoma and with M14 melanoma were 110% and 104%, respectively.
Turning to `COc1cc(NC(=O)c2cncnc2Nc2ccc3c(ccn3Cc3cccc(F)c3)c2)cc(OC)c1`, the growth with NCI-H23 lung was 79.1%; in the assay on NCI-H226 lung, 80.3%; in the assay with NCI-H322M lung, 84.1%; in the assay on HOP-62 NSCLC, 52.7%; in the assay with NCI-H460 lung, 45.9%; with HOP-92 NSCLC it was 83.4%. Also, the growth in the assay on NCI-H522 lung was 44.3%; in the assay on A549/ATCC NSCLC it was 40.4%; with 786-0 renal it was 81.1%; in the assay on COLO 205 colon, 61.3%; in the assay on DU-145 prostate it was 79.9%; in the assay on K-562 leukemia, 15.4%. The growth was 71.6% in the assay with MALME-3M melanoma; 57.4% in the assay on MDA-MB-231 breast; 62.5% with RXF 393 renal; 68.9% with SF-268 CNS; 50.4% in the assay on SF-295 CNS; 44.4% with SF-539 CNS. Further, the growth was 72.7% with UACC-257 melanoma and 47.2% in the assay with M14 melanoma.
For the molecule `CCOC(=O)c1c(C)n2c(=O)cc(C)c3c(OC(C)=O)c(OC(C)=O)cc1c32`, the growth in the assay on NCI-H23 lung is 75%; with NCI-H226 lung, 102%; in the assay with NCI-H322M lung, 79.9%; in the assay with HOP-62 NSCLC, 81.4%; with NCI-H460 lung, 40.8%; in the assay on HOP-92 NSCLC, 71.8%. In addition, the growth in the assay with NCI-H522 lung is 55.3%; in the assay with A549/ATCC NSCLC, 79.8%; in the assay with 786-0 renal, 81.3%; in the assay with COLO 205 colon, 74.1%; in the assay on DU-145 prostate it was 67.3%; in the assay with K-562 leukemia, 22.3%. Moreover, the growth with MALME-3M melanoma is 75%; in the assay with MDA-MB-231 breast it was 86.7%; in the assay with RXF 393 renal, 73.8%; in the assay with SF-268 CNS, 49.6%; in the assay on SF-295 CNS it was 94.8%; in the assay with SF-539 CNS it was 72.1%. Also, the growth is 108% in the assay with UACC-257 melanoma and 83.2% with M14 melanoma.
Consider `COc1ccc(Cn2cc3c(c2)-c2oncc2CC3)cc1`, for which the growth in the assay on NCI-H23 lung was 79.8%; with NCI-H226 lung it was 86.9%; in the assay with NCI-H322M lung, 89.6%; in the assay on HOP-62 NSCLC, 58.8%; in the assay with NCI-H460 lung it was 39.9%; in the assay on HOP-92 NSCLC, 70.1%. The growth was 71% in the assay with NCI-H522 lung; 52.1% with A549/ATCC NSCLC; 72.5% in the assay with 786-0 renal; 68.4% in the assay on COLO 205 colon; 176% in the assay on DU-145 prostate; 20.6% in the assay on K-562 leukemia. Further, the growth with MALME-3M melanoma was 83.2%; in the assay on MDA-MB-231 breast it was 70.5%; in the assay on RXF 393 renal, 75.8%; in the assay on SF-268 CNS, 136%; in the assay with SF-295 CNS it was 58.6%; with SF-539 CNS it was 48%. In addition, the figures for the growth in the assay on UACC-257 melanoma and in the assay on M14 melanoma were 85.9% and 29.2%, respectively.
Consider `COc1cc2c(c(OC)c1OC)C(=O)CC(c1cccc(C(=O)Nc3ccc(Br)cc3)c1)O2` (stereo not given), for which the growth in the assay with NCI-H23 lung is 60.3%; in the assay with NCI-H226 lung it was 37.6%; in the assay on NCI-H322M lung, 59.9%; in the assay with HOP-62 NSCLC it was 86%; in the assay on NCI-H460 lung, 78.8%; in the assay with HOP-92 NSCLC, -8.2% (active). Also, the growth was 48.5% in the assay with NCI-H522 lung; 78.8% in the assay with A549/ATCC NSCLC; 71.8% in the assay with 786-0 renal; 81.7% in the assay on COLO 205 colon; 73% in the assay with DU-145 prostate; 6.2% (active) in the assay with K-562 leukemia. Also, the growth in the assay with MALME-3M melanoma was 70%; with MDA-MB-231 breast it was 50.8%; in the assay with RXF 393 renal it was 66.5%; in the assay on SF-268 CNS, 64.2%; with SF-295 CNS it was 63.6%; in the assay with SF-539 CNS, 82.8%. Further, the growth with UACC-257 melanoma was 74.7%; in the assay on M14 melanoma, 57.7%.
For the molecule `O=C(Nc1ncc(Cc2ccc(Cl)cc2)s1)C1=NCCCCN1`, the growth in the assay on NCI-H23 lung is 99%; with NCI-H226 lung, 99.7%; in the assay on NCI-H322M lung it was 94.9%; with HOP-62 NSCLC it was 108%; with NCI-H460 lung it was 106%; in the assay with HOP-92 NSCLC it was 119%. Besides, the growth was 82.1% in the assay with NCI-H522 lung; 109% in the assay with A549/ATCC NSCLC; 107% in the assay on 786-0 renal; 110% in the assay on COLO 205 colon; 105% with DU-145 prostate; 95.4% with K-562 leukemia. Moreover, the growth is 102% in the assay on MALME-3M melanoma; 110% in the assay on MDA-MB-231 breast; 119% in the assay on RXF 393 renal; 103% in the assay on SF-268 CNS; 102% in the assay with SF-295 CNS; 102% with SF-539 CNS. Further, the growth in the assay on UACC-257 melanoma was 108%; with M14 melanoma, 104%.
On to `CCOC(=O)/C=C1\S/C(=N\Nc2cc(=O)[nH]c3ccc(OC)cc23)N(c2ccccc2)C1=O`, for which the growth in the assay on NCI-H23 lung is 94%; in the assay with NCI-H226 lung, 93.2%; in the assay with NCI-H322M lung, 101%; in the assay with HOP-62 NSCLC, 97.5%; in the assay with NCI-H460 lung, 110%; with HOP-92 NSCLC, 89.7%. Moreover, the growth with NCI-H522 lung was 83.3%; in the assay with A549/ATCC NSCLC it was 104%; with 786-0 renal, 94.4%; in the assay with COLO 205 colon, 95.7%; with DU-145 prostate, 98.6%; in the assay with K-562 leukemia, 86.5%. The growth was 101% with MALME-3M melanoma; 107% with MDA-MB-231 breast; 111% with RXF 393 renal; 101% in the assay with SF-268 CNS; 102% in the assay with SF-295 CNS; 97.4% in the assay on SF-539 CNS. In addition, the growth was 102% in the assay on UACC-257 melanoma and 99.9% with M14 melanoma.
Turning to `O=c1[nH]c(CN2CCN(c3ccccc3)CC2)nc2c(Br)cc(Br)cc12`, the growth in the assay on NCI-H23 lung was 98.4%; in the assay on NCI-H226 lung, 93.4%; in the assay on NCI-H322M lung, 112%; with HOP-62 NSCLC, 101%; in the assay on NCI-H460 lung, 100%; in the assay with HOP-92 NSCLC it was 131%. The growth was 103% with NCI-H522 lung; 101% with A549/ATCC NSCLC; 103% in the assay with 786-0 renal; 104% in the assay on COLO 205 colon; 114% in the assay with DU-145 prostate; 97.6% in the assay with K-562 leukemia. Besides, the growth in the assay on MALME-3M melanoma was 109%; in the assay on MDA-MB-231 breast, 115%; with RXF 393 renal, 101%; in the assay on SF-268 CNS, 108%; in the assay on SF-295 CNS it was 91.8%; in the assay with SF-539 CNS it was 111%. In addition, the growth with UACC-257 melanoma was 96.2%; with M14 melanoma it was 113%.
